± gives the uncertainty stated by the source.
These compounds were tested on HEK293T-Rex XBP1-RLuc (assay: XBP1-RLuc splicing reporter activation, triplicate, relative to 500 nM thapsigargin (% of thapsigargin); higher = stronger IRE1/XBP1s reporter activation). Conditions: 6.8 µM; 18 h; screen: confirmation.
Description: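 HEK293T-Rex cells stably expressing the ERSE-firefly luciferase (BiP promoter, ATF6-preferring) or XBP1-splicing Renilla luciferase (IRE1/XBP1s) reporter, 1536-well plates, compound at 6.8 µM for 18 hr at 37 °C; luminescence read […] and expressed as % activation = 100*(compound - median DMSO)/(median 500 nM thapsigargin - median DMSO). Primary screen was single-pass; confirmation screen in triplicate (mean ± SD).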
In the case of COc1cccc(-c2nc3ccc(N)cc3[nH]2)c1, the “XBP1-RLuc splicing reporter activation” value is reported as 9.9 ± 1.3.
c1ccc2cc(-c3cnnc(N4CCOCC4)n3)ccc2c1 was tested, and the “XBP1-RLuc splicing reporter activation” value was 1.22 ± 0.96.
With O=c1/c(=C/c2ccc(O)c(O)c2)sc2nc3ccccc3n12 the “XBP1-RLuc splicing reporter activation” value was 6.32 ± 0.52.
In the case of Cn1c(-c2cccc(Cl)c2)cnc1NC(=O)c1ccccc1, the “XBP1-RLuc splicing reporter activation” value is reported as 2.86 ± 0.72.
In the case of O=C1N/C(=C\c2ccc(O)cc2)C(O)=C1C=NCc1ccccc1, the “XBP1-RLuc splicing reporter activation” value is reported as 49.1 ± 2.3.
In the case of CC(=Nc1ccc(O)cc1)c1sc2ccccc2c1O, the “XBP1-RLuc splicing reporter activation” value is reported as 15.7 ± 4.1.
With COc1cn(-c2ccc(F)cc2)nc1C(=O)Nc1ccccc1SC the “XBP1-RLuc splicing reporter activation” value was 15.5 ± 1.8.
In the case of COc1ccccc1OCC(=O)Nc1cc(C)ccc1O, the “XBP1-RLuc splicing reporter activation” value is reported as 19.6 ± 1.9.
CCN(CC)c1ccc2cc(-c3nc4ccccc4n3C)c(=O)oc2c1 was tested, and the “XBP1-RLuc splicing reporter activation” value was 9.31 ± 0.79.
In the case of C/C(=N\NC(=O)c1n[nH]c2c1CCCC2)c1ccc(Br)cc1, the “XBP1-RLuc splicing reporter activation” value is reported as 2.87 ± 0.99.
O=C(N/N=C/c1cccc(O)c1O)c1ccccn1 was tested, and the “XBP1-RLuc splicing reporter activation” value was 27 ± 0.75.
COc1ccc(N(C(=O)c2ccccc2)S(=O)(=O)c2cc(OC)ccc2OC)cc1 was tested, and the “XBP1-RLuc splicing reporter activation” value was 59.2 ± 7.4.
In the case of Cc1ccc(-c2csc(Nc3ccc(O)cc3)n2)cc1, the “XBP1-RLuc splicing reporter activation” value is reported as 21.3 ± 2.7.
In the case of CN(C)/C=N/C1=C(C#N)C(c2ccc3c(c2)OCO3)c2ccc3ccccc3c2O1 (stereo not given), the “XBP1-RLuc splicing reporter activation” value is reported as 1.3 ± 3.6.
For Cc1ccc(C(=O)Nc2ccccc2N)cc1, the “XBP1-RLuc splicing reporter activation” value was 14.1 ± 1.3.
In the case of CCCCNc1ncnc2c1cnn2-c1ccc(Cl)cc1, the “XBP1-RLuc splicing reporter activation” value is reported as 1.56 ± 1.6.
In the case of Nc1ccc2nc(-c3ccc(Cl)cc3)[nH]c2c1, the “XBP1-RLuc splicing reporter activation” value is reported as 8.9 ± 0.25.
With CN(c1ccccc1)S(=O)(=O)c1cccc(C(=O)NCCc2ccc(O)c(O)c2)c1 the “XBP1-RLuc splicing reporter activation” value was 33.2 ± 0.95.
For Nc1c(C(=O)Nc2ccccc2)sc2nc3c(cc12)CCCCC3, the “XBP1-RLuc splicing reporter activation” value was 12.6 ± 4.7.
With Oc1cccc(Nc2nc(-c3ccc(O)c(O)c3)cs2)c1 the “XBP1-RLuc splicing reporter activation” value was 17.5 ± 0.67.
With COc1cc(/C=C/c2ccc(O)c(OC)c2)ccc1O the “XBP1-RLuc splicing reporter activation” value was 31.8 ± 2.2.
Oc1ccc(-c2cnc3c(Nc4ccc5[nH]ccc5c4)nccn23)cc1 was tested, and the “XBP1-RLuc splicing reporter activation” value was 39.2 ± 1.5.
With O=C(Nc1ccc(Cl)cn1)c1ccc(Cl)cc1Cl the “XBP1-RLuc splicing reporter activation” value was 0.717 ± 0.56.
For O=C(COC(=O)c1cc(O)c(O)c(O)c1)Nc1ccc(Br)cc1F, the “XBP1-RLuc splicing reporter activation” value was 20.18 ± 0.15.
COc1cccc(-c2cc(C(=O)Nc3cc(C)ccc3O)no2)c1 was tested, and the “XBP1-RLuc splicing reporter activation” value was 12.6 ± 4.8.
With O=C(/C=C/c1ccco1)Nc1ccccn1 the “XBP1-RLuc splicing reporter activation” value was 0.777 ± 0.52.
In the case of CC(C)c1ccc(NC(=O)/C=C/c2ccco2)cc1, the “XBP1-RLuc splicing reporter activation” value is reported as 4 ± 0.68.
For NC(=O)c1c(NC(=O)COc2ccccc2)sc2c1CCC2, the “XBP1-RLuc splicing reporter activation” value was -0.209 ± 0.99.
With C=CCNC(=O)c1sc2nc3cc(C)c(C)cc3cc2c1N the “XBP1-RLuc splicing reporter activation” value was -0.518 ± 1.4.
In the case of Cc1ccc(O)c(NC(=O)c2cc(C(C)C)on2)c1, the “XBP1-RLuc splicing reporter activation” value is reported as 12.7 ± 0.5.
Fc1ccc(-c2nnc3ccc(N4CCN(c5ccccn5)CC4)nn23)cc1 was tested, and the “XBP1-RLuc splicing reporter activation” value was 38.3 ± 2.6.
N#C/C(=C(/O)c1cc(-c2ccccc2)nc2ccccc12)c1nc2ccccc2[nH]1 was tested, and the “XBP1-RLuc splicing reporter activation” value was 9.52 ± 1.4.
With O=C(Nc1ccc(O)cc1)c1c(O)c2c([nH]c1=O)CCCC2 the “XBP1-RLuc splicing reporter activation” value was 19 ± 0.94.
For CCCNc1ccnc(N2CCc3ccccc3C2)n1, the “XBP1-RLuc splicing reporter activation” value was -1.35 ± 0.17.
O=C1/C(=C/c2ccc(O)c(O)c2)Oc2cc(O)ccc21 was tested, and the “XBP1-RLuc splicing reporter activation” value was 12.6 ± 0.23.
In the case of CCCCCOc1ccc(N/C(N)=N/c2nc(C)cc(C)n2)cc1, the “XBP1-RLuc splicing reporter activation” value is reported as 159 ± 6.3.
CN(C)c1ccc(/C=C/C(=O)NC(=O)c2ccccc2OC(=O)c2ccccc2)cc1 was tested, and the “XBP1-RLuc splicing reporter activation” value was 0.481 ± 0.46.
For O=C(NCCc1ccccc1)c1cc(-c2cccs2)on1, the “XBP1-RLuc splicing reporter activation” value was 5.58 ± 1.
For C/C(=N\NC(=O)c1n[nH]c2c1CCCC2)c1ccc2ccccc2c1, the “XBP1-RLuc splicing reporter activation” value was 1.43 ± 0.96.
CN(C)c1ccc(-c2nc3ccc(N)cc3[nH]2)cc1 was tested, and the “XBP1-RLuc splicing reporter activation” value was 13.4 ± 0.35.

— the supplement of paper PMC4954754
